Rows were chosen to be rich in hits. Some 1.4% of all compounds tested hit in one or more screens of this group.
bovine MsrA act: activators of bovine methionine sulfoxide reductase A | 360,000 compounds, 0.3% hits | activation, % at 10.6 µM | purified bovine MsrA, absorbance read-out | AID 602163; in the data active = activation above about 7.5%
p-CIP stab down: compounds decreasing mouse p/CIP protein stability; F442A p/CIP-EGFP cells, EGFP fluorescence, 16 h; 290,000 compounds, 0.01% hits; decrease of EGFP signal, % at 10 µM; Q05BA5;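 active = EGFP signal decrease of at least 30% at 10 µM or well 3 SD below plate mean, unless failing retest; inactive = the rest, including hits failing retest or dose response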
14-3-3 Bad PPI: disrupts binding of bovine 14-3-3 zeta to phospho-Bad peptide; 220,000 compounds, 0.71% hits; AID 781; P63103; inhibition, % at 21.7 µM; TR-FRET 14-3-3zeta/Dy647-pBad peptide displacement, 1 h;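 active = inhibition above about 70%, limit read from the data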
Target sequence (P63103 whole entry, looked up): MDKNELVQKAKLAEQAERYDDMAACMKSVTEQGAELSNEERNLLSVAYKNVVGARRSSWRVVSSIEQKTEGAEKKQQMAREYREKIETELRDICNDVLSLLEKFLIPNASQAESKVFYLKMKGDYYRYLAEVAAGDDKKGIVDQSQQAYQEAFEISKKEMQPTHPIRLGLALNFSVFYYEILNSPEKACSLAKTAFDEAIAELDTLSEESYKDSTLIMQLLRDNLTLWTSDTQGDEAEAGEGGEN
MsrA inh: inhibits bovine methionine sulfoxide reductase A; purified bovine MsrA, absorbance read-out; AID 651718; inhibition, % at 15.5 µM; 360,000 compounds, 0.75% hits
MsrA inh confirm: bovine MsrA inhibition, confirmed; shares compounds with MsrA inh; purified bovine MsrA, absorbance read-out; inhibition, % at 15.5 µM; 2,300 compounds, 41% hits; AID 651822;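 note: coupled to thioredoxin reductase with NADPH and selenocystamine and DMSO as substrate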
Numbers stand for hits; n = inactive; x = no result given. Cut-off read from the data, not from the text of the source, unless noted: active = inhibition above about 4.5%; inactive = the rest.

SMILES	bovine MsrA act	p-CIP stab down	14-3-3 Bad PPI	MsrA inh	MsrA inh confirm
COC(=O)C1=C(C)N(Cc2ccccc2C(F)(F)F)C(=NCc2cc(OC)c(OC)c(OC)c2)NC1c1cccc(C(F)(F)F)c1 (stereo not drawn)	x	x	x	n	x
O=C1CC(C(=O)Nc2ccc(Cl)c(Cl)c2)S/C(=N\N=C\c2ccco2)N1 (stereo not drawn)	n	n	n	n	x
O=c1cc2[nH]c3ccccc3c(=O)n2nc1-c1ccccc1	n	n	n	4.9	n
O=C(NC(=S)NCCN1CCOCC1)c1ccccc1Cl	n	n	n	n	x
O=c1[nH]ncc(N/N=C\c2cccs2)c1Cl	n	n	n	9.1	6.2
COC(=O)C1(F)C(=O)NC(=O)NC1OC (stereo not drawn)	x	x	x	n	x
CCOC(=O)C1CCCN(C(=O)c2cc3cc(OC)c(OC)cc3[nH]2)C1 (stereo not drawn)	n	n	x	n	x
CCOC(=O)C(=O)N(C)c1c(CC)nc2c(OCc3cccc(Cl)c3)cccn12	n	x	x	n	x
O=C(NCc1nnnn1-c1ccc(F)cc1)C1CC(=O)N(c2ccc(F)cc2)C1 (stereo not drawn)	n	x	x	n	x
CN1/C(=C\C(=O)COC(=O)c2ccc(O)cc2)C(C)(C)c2ccccc21	n	n	n	5.2	n
COc1ccccc1N/C=C/C(=C(C#N)C#N)N(C)C	n	n	n	5.5	n
O=c1[nH]ncc(N/N=C\c2cccnc2)c1Cl	n	n	n	n	x
COc1ccc(CC(=O)N2CCN(c3ccc(C4=NNC(=O)CC4C)cc3)CC2)cc1 (stereo not drawn)	n	n	n	4.8	n
CC(=O)Nc1cc(-c2cccc(C(=O)N(C)C)c2)cn2c(-c3ccc(F)c(Cl)c3)cnc12	n	x	x	n	x
CCOC(=O)[C@@H]1[C@H]2COc3ccc(Br)cc3[C@H]2N2C(=O)N(c3ccc(C(F)(F)F)cc3)C(=O)[C@]12C	n	x	x	n	x
C[C@@H]1ON(C)[C@H]2C[C@H]3c4[nH]c5c(-c6ccc(F)cc6)cccc5c4CCN3C(=O)[C@@H]12	x	x	x	n	x
Cc1cc(C)cc(Nc2ccc([N+](=O)[O-])nc2[N+](=O)[O-])c1	n	n	n	19	17
CCCCCC(=O)N/N=C/c1cc(Br)c(O)c(OC)c1	n	n	n	5.5	n
c1cc2c3c(cccc3c1)NC1(CCCC1)N2	n	x	x	n	x
CC(=O)C1=C(O)C(=O)N(c2cc(C(C)(C)C)on2)C1c1ccc(Br)cc1 (stereo not drawn)	n	n	n	4.9	n
O=C(COc1ncnc2c(Cl)cc(Cl)cc12)Nc1cc([N+](=O)[O-])ccc1Cl	n	n	n	n	x
COc1ccc(/C=N/NC(=O)c2[nH]c3ccc(C)cc3c2-c2ccccc2)c(C(=O)O)c1OC	n	n	x	6.2	n
Cc1cc(C)nc(N/N=C/c2sccc2C)n1	n	n	n	5.3	n
CC(=NCc1ccncc1)C1=C(O)c2ccccc2C1=O	x	n	n	x	x
COc1ccc2[nH]c(C(=O)N/N=C/c3ccccc3OC)cc2c1	n	n	x	5.8	5.4
SMILES	bovine MsrA act	p-CIP stab down	14-3-3 Bad PPI	MsrA inh	MsrA inh confirm
COc1ccccc1C=C1SC(=S)NC1=O	n	x	x	n	x
Cc1ccc(/C=N/NC(=O)c2nnn(-c3nonc3N)c2C(C)C)o1	n	n	x	4.8	4.8
Oc1ccc(/C=N/Nc2cc(N3CCCC3)nc(N3CCCC3)n2)cc1	n	n	n	n	x
C/C(=N\Nc1ccc([N+](=O)[O-])cc1[N+](=O)[O-])c1cccnc1	n	n	x	13.0	15.7
CC1CC(=O)NN=C1c1ccc(N(C)C)c([N+](=O)[O-])c1 (stereo not drawn)	n	n	n	4.7	n
Cc1c(CCO)c(=O)[nH]n1S(=O)(=O)c1ccc([N+](=O)[O-])cc1	n	n	x	n	x
COc1ccc(CN(Cc2ccc(OC)cc2)S(=O)(=O)c2ccc(-n3cnnn3)c(C)c2)cc1	n	n	n	n	x
COc1ccc(C(=O)N/N=C/c2cc3ccccc3[nH]c2=O)cc1	n	n	n	5.0	n
O=c1[nH]ncc(N/N=C\c2ccncc2)c1Cl	n	n	n	9.6	6.0
Cn1c(=NC(=O)c2ccc(S(=O)(=O)N3CCCc4ccccc43)cc2)sc2cc(S(C)(=O)=O)ccc21	n	n	n	n	x
CC(C)n1ncc2c(C(=O)NCCc3ccc(F)cc3)cc(C3CC3)nc21	n	x	x	n	x
O=C(NCCCN1CCCC1=O)c1cccc(S(=O)(=O)N2CCN(c3ccc(F)cc3)CC2)c1	n	n	x	n	x
Cc1ccccc1CSCC(=O)Nc1ccccc1F	n	n	x	n	x
Nc1c([N+](=O)[O-])c(=O)oc2ccccc12	n	n	n	5.9	n
O=C(OCC(=O)c1ccc[nH]1)c1ccc([N+](=O)[O-])cc1	n	x	x	n	x
